Some of the results follow. Calls of active or inactive are those of the source. Cut-off read from the data, not from the text of the source, unless noted: active = binding response below about 74% or above about 130%; inactive = in between.

The target of test [1] is Regulator of G-protein signaling 16 (Homo sapiens) (UniProt O15492). Kind of test: small molecules altering RGS protein interactions with GNAO1 – biochemical, multiplexed beads, flow cytometry, RGS4/7/8/16/19, primary screen (AID 1504).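 Note: fluorescently labeled Galpha-o bound to GDP with aluminium fluoride binding biotinylated RGS beads.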 Conditions: multiplexed bead flow cytometry, measured here: RGS16 interaction, at 10 µM.
Test [2] concerns the target Regulator of G-protein signaling 19 (Homo sapiens) (UniProt P49795). The description is as above. Conditions: multiplexed bead flow cytometry, measured here: RGS19 interaction, at 10 µM. (In general: A flow cytometer gives signals particle by particle.)
In test [3] the target is Regulator of G-protein signaling 7 (Homo sapiens) (UniProt P49802). The description is as above. The conditions noted are these: multiplexed bead flow cytometry, measured here: RGS7 interaction, at 10 µM.
The target of test [4] is Regulator of G-protein signaling 8 (Homo sapiens) (UniProt P57771). The description is as above. The conditions noted are these: multiplexed bead flow cytometry, measured here: RGS8 interaction, at 10 µM.
Test [5] is described as follows: interference with biotin-avidin bead interaction – biochemical, flow cytometry, bead-based, counter-screen for RGS protein interaction modulators (AID 1783;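 active = inhibition above 50%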;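 note: median green fluorescence of gated singlet beads compared with DMSO control wells; 0% = DMSO wells and 100% = complete loss of bead fluorescence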). The conditions noted are these: streptavidin beads, fluorescein-biotin binding; at 10 µM, stronger effect = higher value.
Test [6] deals with Guanine nucleotide-binding protein G(o) subunit alpha (Homo sapiens) (UniProt P09471). Kind of test: retest of RGS8-Galphao interaction hits – biochemical, multiplexed bead flow cytometry, single concentration, confirmation (AID 1836; in the data active = binding response below about 72% or above about 130%; inactive = in between;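 note: Galphao activated as GDP AlF4 complex before binding bead RGS8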). Conditions: bead-based flow cytometry RGS8-Galphao binding, fluorescence; at 10 µM; actives lie on both sides.
The target is the same in test [7]. Kind of test: retest of RGS7-Galphao interaction hits – biochemical, multiplexed bead flow cytometry, single concentration, confirmation (AID 1837; in the data active = response below about 75% or above about 130%; inactive = in between;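 note: fluorescent Galphao activated with GDP and aluminum fluoride binding bead-coupled RGS7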). Conditions: bead-based flow cytometry RGS7-Galphao binding; at 10 µM; actives lie on both sides.
The target of test [8] is Regulator of G-protein signaling 16 (Homo sapiens) + Guanine nucleotide-binding protein G(o) subunit alpha (Homo sapiens) (UniProt O15492+P09471). Kind of test: RGS16 and Galphao interaction regulators – biochemical, single concentration, multiplexed bead flow cytometry, confirmation (AID 1838; in the data active = response below about 74% or above about 130%; inactive = in between;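 note: Galphao activated as the GDP aluminium fluoride complex binding bead-coupled RGS16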). Conditions: bead-based flow cytometry, at 10 µM, actives lie on both sides.
Test [9] has as its target Guanine nucleotide-binding protein G(o) subunit alpha (Homo sapiens) (UniProt P09471). Kind of test: RGS4 and Galphao interaction regulators – biochemical, single concentration, multiplexed bead flow cytometry, confirmation (AID 1840). Conditions: at 10 µM, actives lie on both sides.
Test [10] addresses Guanine nucleotide-binding protein G(o) subunit alpha (Homo sapiens) + Regulator of G-protein signaling 19 (Homo sapiens) (UniProt P09471+P49795). As to the kind of experiment: RGS19 interaction with Gαo, hit retest – biochemical, single point, multiplexed bead flow cytometry, confirmation (AID 1841; in the data active = response below about 50% or above about 160%; inactive = in between;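 note: 100% = no compound control and 0% = blank background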). The conditions noted are these: bead-based flow cytometry RGS19-Galphao binding; at 10 µM; actives lie on both sides.

Sequence of Regulator of G-protein signaling 16 (Homo sapiens) + Guanine nucleotide-binding protein G(o) subunit alpha (Homo sapiens) (O15492 whole entry, looked up): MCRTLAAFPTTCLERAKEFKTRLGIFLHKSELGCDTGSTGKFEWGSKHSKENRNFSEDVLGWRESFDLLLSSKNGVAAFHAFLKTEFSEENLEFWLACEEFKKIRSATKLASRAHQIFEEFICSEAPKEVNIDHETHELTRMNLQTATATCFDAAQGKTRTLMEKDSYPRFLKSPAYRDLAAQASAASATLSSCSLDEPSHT
Sequence of Regulator of G-protein signaling 16 (Homo sapiens) + Guanine nucleotide-binding protein G(o) subunit alpha (Homo sapiens) (P09471 whole entry, looked up): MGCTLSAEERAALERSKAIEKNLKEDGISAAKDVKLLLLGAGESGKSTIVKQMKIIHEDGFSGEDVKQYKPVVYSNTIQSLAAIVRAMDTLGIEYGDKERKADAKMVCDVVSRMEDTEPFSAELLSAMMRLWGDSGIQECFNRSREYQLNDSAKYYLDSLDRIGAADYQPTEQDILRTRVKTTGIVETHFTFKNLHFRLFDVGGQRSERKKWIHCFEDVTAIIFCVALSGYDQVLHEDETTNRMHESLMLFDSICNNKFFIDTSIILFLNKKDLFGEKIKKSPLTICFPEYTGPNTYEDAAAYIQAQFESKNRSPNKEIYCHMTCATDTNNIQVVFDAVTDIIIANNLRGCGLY
Sequence of Guanine nucleotide-binding protein G(o) subunit alpha (Homo sapiens) + Regulator of G-protein signaling 19 (Homo sapiens) (P09471 whole entry, looked up): as above
Sequence of Guanine nucleotide-binding protein G(o) subunit alpha (Homo sapiens) + Regulator of G-protein signaling 19 (Homo sapiens) (P49795 whole entry, looked up): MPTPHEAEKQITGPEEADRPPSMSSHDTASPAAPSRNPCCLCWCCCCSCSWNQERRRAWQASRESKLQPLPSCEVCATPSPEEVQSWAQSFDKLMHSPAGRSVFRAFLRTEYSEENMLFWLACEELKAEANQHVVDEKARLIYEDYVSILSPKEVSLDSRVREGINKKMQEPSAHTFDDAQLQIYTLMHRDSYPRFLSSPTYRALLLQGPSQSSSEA
Sequence of Guanine nucleotide-binding protein G(o) subunit alpha (Homo sapiens) (P09471 whole entry, looked up): as the sequence (P09471 whole entry, looked up) above

In the case of `O=C(NC1CC1)c1ccc2c(c1)NC(=O)c1ccccc1S2`, the RGS16–Galpha-o binding response in test [1] stood at 113%. For the same compound, in test [2], the RGS19–Galpha-o binding response was 370%. The compound further yielded an RGS7–Galpha-o binding response in test [3] of 191%. Further, the RGS8–Galpha-o binding response in test [4] is 98.7%.
One may read the inhibition as the drop in the measured response relative to a control, in per cent. As for `C/C(=N\NS(=O)(=O)c1ccc(Br)cc1)c1cccs1`, in test [1], the RGS16–Galpha-o binding response was -881%. Besides, the RGS19–Galpha-o binding response in [2] was found to be 99.9%. The RGS7–Galpha-o binding response in test [3] came to 106%. The same compound registered an RGS8–Galpha-o binding response in [4] of 95.4%. In addition, the inhibition in test [5] is 1.5% (inactive). Moreover, the binding response (% of control) was 102% (inactive) in [6] and 104% (inactive) in test [9]. The response (percent of control binding) is 103% (inactive) in [7] and 99.1% (inactive) in [10]. Also, in test [8], the response (% of control binding) is 103% (inactive).
As to `C/C(=C/C(=O)N1CCN(C)CC1)C(=O)O`, in test [1], the RGS16–Galpha-o binding response worked out at 234%. Further, in test [2], the RGS19–Galpha-o binding response was -6.25%. This compound also returned an RGS7–Galpha-o binding response in test [3] of 105%. Moreover, the RGS8–Galpha-o binding response in [4] worked out at 125%. Further, the inhibition in test [5] was 0.5% (inactive). For the same compound, the binding response (% of control) in test [6] is 104% (inactive); in test [9], 102% (inactive). The response (percent of control binding) is 98.7% (inactive) in test [7] and 102% (inactive) in [10]. Moreover, the response (% of control binding) in test [8] is 105% (inactive).
In the case of `CSc1ccc(CN2C(=O)NC3(CCCCCC3)C2=O)cc1`, in [1], the RGS16–Galpha-o binding response is 99.1%. In addition, the RGS19–Galpha-o binding response in test [2] was found to be 1890%. Further, the RGS7–Galpha-o binding response in test [3] was found to be 219%. The RGS8–Galpha-o binding response in test [4] came to 97.9%. Moreover, the inhibition in test [5] was -1.7% (inactive). In addition, the binding response (% of control) in [6] was 96.3% (inactive); in test [9], 97.1% (inactive). The response (percent of control binding) was 94.7% (inactive) in [7] and 108% (inactive) in test [10]. Also, the response (% of control binding) in test [8] is 96.5% (inactive).
For the compound `COc1ccc(C(=O)NNc2cc(C)nc(NNC(=O)c3ccc(OC)cc3)n2)cc1`, the RGS16–Galpha-o binding response in [1] was 4.94%. Further, the RGS19–Galpha-o binding response in test [2] turned out to be 167%. Besides, the RGS7–Galpha-o binding response in [3] was determined as 72.3%. The same compound registered an RGS8–Galpha-o binding response in test [4] of 54%. For the same compound, in [5], the inhibition was 1.4% (inactive). Besides, the binding response (% of control) in test [6] was 108% (inactive); in test [9], 110% (inactive). Besides, the response (percent of control binding) in test [7] was 115% (inactive); in [10], 107% (inactive). In test [8], the response (% of control binding) was 111% (inactive).
On to `Cc1c(CN2CCCC(C(=O)c3cccc(Cl)c3)C2)c(=O)n(-c2ccccc2)n1C` (centres undefined), for which the RGS16–Galpha-o binding response in test [1] is 97.1%. Moreover, the RGS19–Galpha-o binding response in test [2] was found to be 50.3%. The RGS7–Galpha-o binding response in [3] worked out at 230%. The compound further came in with an RGS8–Galpha-o binding response in test [4] of 95%. Moreover, in test [5], the inhibition was -1.5% (inactive). The binding response (% of control) in [6] is 102% (inactive); in [9], 103% (inactive). In addition, the response (percent of control binding) in test [7] was 106% (inactive); in [10], 104% (inactive). For the same compound, in test [8], the response (% of control binding) was 102% (inactive).
As to `O=C(Nc1cccc(F)c1)c1coc(=O)c(Br)c1`, the RGS16–Galpha-o binding response in test [1] came to 100%. The RGS19–Galpha-o binding response in test [2] was 108%. In addition, the RGS7–Galpha-o binding response in [3] came out at 45.3%. Besides, in test [4], the RGS8–Galpha-o binding response was found to be 80.8%. In [5], the inhibition is -1.3% (inactive). Moreover, the binding response (% of control) in test [6] is 110% (inactive); in test [9] it was 103% (inactive). Also, the response (percent of control binding) is 105% (inactive) in test [7] and 118% (inactive) in test [10]. Besides, the response (% of control binding) in test [8] is 109% (inactive).
For the compound `CN(C)S(=O)(=O)Oc1ccccc1C(=O)Nc1ccccc1Cl`, the RGS16–Galpha-o binding response in test [1] was 100%. In test [2], the RGS19–Galpha-o binding response was 70.6%. This compound had an RGS7–Galpha-o binding response in test [3] of 223%. In test [4], this compound returned an RGS8–Galpha-o binding response of 97.6%. In test [5], the inhibition is -0.2% (inactive). Further, the binding response (% of control) in [6] was 97.3% (inactive); in [9], 98.9% (inactive). Further, the results for the response (percent of control binding) in test [7] and in test [10] were 101% (inactive) and 83.3% (inactive), respectively. In addition, in test [8], the response (% of control binding) is 100% (inactive).
In the case of `CCOc1ccc(NC(=O)CSc2nc3ccccc3c(=O)n2Cc2cccs2)cc1`, the RGS16–Galpha-o binding response in [1] is -1.24%. For the same compound, the RGS19–Galpha-o binding response in [2] is 116%. The same compound yielded an RGS7–Galpha-o binding response in test [3] of 81.9%. This compound also yielded an RGS8–Galpha-o binding response in test [4] of 75.5%. Also, the inhibition in [5] is 1.1% (inactive). Also, the binding response (% of control) in test [6] was 101% (inactive); in test [9], 102% (inactive). Also, the response (percent of control binding) in test [7] was 104% (inactive); in test [10], 102% (inactive). The response (% of control binding) in [8] was 104% (inactive).

For the origin of these results see PubChem BioAssay.
